From PubChem BioAssay AID1527 (The Scripps Research Institute Molecular Screening Center, 2009) come the findings set out here.

Out of some 290,000 compounds screened, about 2,600 (0.9%) were called active. For the sample, actives were picked, then their nearest neighbours and some compounds at random. Unmarked numbers belong to inactive results.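 How the source made its calls: active means inhibition above the mean of all tested compounds plus 3 SD, cutoff set per screening run (cut at about 7.5% in these data); inactive means the rest.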

This experiment relates to VIM-2 metallo-beta-lactamase (Pseudomonas aeruginosa). As to the kind of experiment: VIM-2 metallo-beta-lactamase inhibitors, primary screen, biochemical, epi-absorbance readout, Pseudomonas aeruginosa enzyme (AID 1527).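 Further: red hydrolysis product quenches plate fluorescence so inhibitors raise well fluorescence; 0% = enzyme with DMSO and 100% = DMSO without enzyme.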 Particulars: purified VIM-2, nitrocefin hydrolysis, epi-absorbance fluorescence; at 5.6 µM; active compounds read high.
With `Cc1c(C)c2c(OCC(=O)NCCCO)cc3c(c2oc1=O)CCC(C)(C)O3`, the inhibition (in general, the change of the read-out against control, counted positive when it falls) was 1.34%.

On to `CCc1ccc(C2N3CC4([N+](=O)[O-])CN2CC([N+](=O)[O-])(C3)C4(C)C)cc1` (stereo not given), for which the inhibition was -3.1%.

With `COCCNc1ccc(-c2n[nH]c(=O)c3ccccc23)cc1[N+](=O)[O-]`, the inhibition was 10.5% (active).

As for `COc1ccc(N(CC(=O)Nc2cccc3ccccc23)S(C)(=O)=O)c(OC)c1`, the inhibition is -2.25%.

As for `COC(=O)c1ccccc1N=Nc1c(C)[nH][nH]c1=O`, the inhibition was 8.28% (active).

As for `CCOc1ccc2[nH]c(C(=O)N/N=C/c3cccc(OC)c3OC)cc2c1`, the inhibition was -0.14%.

With `CCN1CCN(c2ccc(NC(=O)c3cnccn3)cc2)CC1`, the inhibition is 11.1% (active).

With `Clc1cc(-c2ccc(/C=N/n3cnnc3)o2)ccc1Br`, the inhibition is 14.1% (active).

For the compound `Cc1cc(=O)oc2ccc(OCC(=O)O)cc12`, the inhibition was -3.22%.

Turning to `Cc1ccc(C(=O)N/C(=C\c2ccc(F)cc2)C(=O)NCCN2CCOCC2)cc1`, the inhibition is -0.14%.

Turning to `c1ccc(Nc2nc(N3CCOCC3)c3ccccc3n2)cc1`, the inhibition was -0.89%.

`CN(CC(=O)NCc1ccncc1)S(=O)(=O)c1ccc(Br)cc1`: the inhibition was -1.28%.

As for `CCn1cc(S(=O)(=O)c2cccc(C)c2)c(=O)c2cc(F)c(N3CCN(C)CC3)cc21`, the inhibition is 12.1% (active).

In the case of `COc1cc(-c2nn3c(-c4cccc(C)c4)nnc3s2)cc(OC)c1OC`, the inhibition was 14.8% (active).

On to `Cc1ccc(Nc2c3c(nc4ccccc24)CCC3)cc1`, for which the inhibition was 5.26%.

Take `CCOC(=O)c1oc2c(CN3CCN(C)CC3)c(O)ccc2c(=O)c1-c1ccc(Br)cc1`: the inhibition was 2.09%.

For the compound `CCN1CCN(CCNC(=O)c2ccc3c(c2)NC(=O)/C(=C\c2ccc(OC)c(OC)c2)S3)CC1`, the inhibition is 23.2% (active).

With `Cc1cccnc1CC(C)NC(=O)c1cc(COc2cncc(Cl)c2)on1` (stereo not given), the inhibition is -1.87%.

`CCOC(=O)C1(Cc2ccccc2C)CCCN(S(C)(=O)=O)C1` (stereo not given): the inhibition is 2.72%.

Consider `O=C(COc1ccccc1[N+](=O)[O-])NC1CC1`, for which the inhibition is -2.67%.

With `C=CCn1c(SCc2ccc(C(=O)NCCO)cc2)nc2ccccc2c1=O`, the inhibition is 9.03% (active).

Take `O=C(NCCCc1ccccc1)C(=O)NCC1OCCN1S(=O)(=O)c1ccccc1` (stereo not given): the inhibition was -2.36%.

For the compound `O=C(NCCN1CCN(Cc2ccccc2)CC1)c1cc2c(=O)[nH]c3ccccc3c2s1`, the inhibition is 7.06%.

`COc1ccc(/C=N/Nc2nc3ccccc3o2)cc1OC`: the inhibition was -2.44%.

For `CCOCCn1c(-c2ccccc2)nc2ccccc21`, the inhibition is -2.42%.

Take `COCCNC(=O)c1ccc(-n2c(SCc3cccnc3)nc3ccccc3c2=O)cc1`: the inhibition was -1.16%.

On to `COc1ccc(-c2nn(C)c(=O)c3ccccc23)cc1CNC(=O)C1CCCCC1`, for which the inhibition is 8.72% (active).

In the case of `CCOC(=O)N1CCN(S(=O)(=O)N2CCCC(C(=O)NCCCN3CCC(C)CC3)C2)CC1` (stereo not given), the inhibition is -0.26%.

For `Cc1ccccc1-n1nc(C)c2cc(C(=O)NC3CC3)sc21`, the inhibition is -1.43%.

`Cn1c(C(=O)N2CCC(C(N)=O)CC2)cc2c(=O)n(C)c3ccccc3c21`: the inhibition was 2.96%.

`CCC1(C)Cc2c(sc3nc(SC)nc(N)c23)CO1` (stereo not given): the inhibition was -3.26%.

As for `O=C(NCCCc1ccccc1)C1CCC(=O)N(CCc2ccc(Cl)cc2)C1` (stereo not given), the inhibition is -1.97%.

As for `COc1ccc(C(C(=O)NC2CCCCC2)N(C(=O)c2snc(C(N)=O)c2N)c2ccccc2OC)cc1` (stereo not given), the inhibition was -3.87%.

For `CCN1CCCC1CNC(=O)c1cc2c(=O)n(C)c3ccccc3c2n1C` (stereo not given), the inhibition is 19.9% (active).

Turning to `Cc1ccc(C2CCN(C(=S)Nc3cccc(Cl)c3)C2)cc1` (stereo not given), the inhibition was -1.21%.

`Oc1ccc2ccc3cccc[n+]3c2c1`: the inhibition was 34.2% (active).

With `COc1cc(-c2cc(C(=O)OCC(=O)Nc3ccc4c(c3)OCO4)c3ccccc3n2)cc(OC)c1OC`, the inhibition is 2.83%.

For `O=C(CCl)NNc1nc(-c2ccccc2)c2cc(Cl)ccc2n1`, the inhibition is -3.67%.

Consider `CNC(=O)c1ccsc1NC(=O)c1ccc(S(=O)(=O)N2CCc3ccccc32)cc1`, for which the inhibition was -1.27%.

In the case of `CCn1c(SCC(=O)Nc2ccc3c(c2)OCCO3)nnc1C(C)C`, the inhibition was -1.97%.

Turning to `CCOC(=O)C1(c2ccccc2)NC(c2ccc(N(C)C)cc2)C2C(=O)N(C)C(=O)C21` (stereo not given), the inhibition was -1.25%.

As to `COc1ccccc1NC(=O)CCN1CCN(c2ccc(Cl)cc2)CC1`, the inhibition is 0.08%.

For the compound `O=C(COc1cc2oc(=O)c3c(c2cc1Cl)CCC3)NCCCN1CCOCC1`, the inhibition was 27.2% (active).

For `O=C(C1CCN(S(=O)(=O)c2ccc(Br)s2)CC1)N1CCN(c2ccccc2)CC1`, the inhibition is -3.44%.

Turning to `Cc1cc2c(cc1C)N(Cc1ccccc1)C1=NCCCN12`, the inhibition is 8.88% (active).

On to `CC(=O)NC(CC(=O)Nc1cccc(S(=O)(=O)N2CCCC2)c1)c1ccccc1` (stereo not given), for which the inhibition was -3.12%.

For `Cc1nc(/N=C(\N)NC(=O)NC2CCCCC2)nc2ccccc12`, the inhibition is -2.89%.

`Cc1ccc(S(=O)(=O)c2nc(-c3cccs3)oc2NCc2cccnc2)cc1`: the inhibition was -1.14%.

With `COc1ccccc1CNC(=O)C1CCN(C(=O)[C@@H]2Cc3ccccc3CN2)CC1`, the inhibition is -1%.

Consider `CN(C(=O)c1cc2c(=O)n3ccccc3nc2s1)C1CCCCC1`, for which the inhibition is 3.44%.

With `COc1ccc(CCNc2nc3ccc(C)cc3n3cnnc23)cc1OC`, the inhibition is 0.51%.

In the case of `CCN(CC)c1ccc(NC(=O)CCc2nnc3ccc(N4CCCCC4)nn23)c(C)c1`, the inhibition is -1.16%.

On to `Cc1cc(C)c2c(n1)nn1c(N3CCN(c4cccc(Cl)c4)CC3)cc(C)nc21`, for which the inhibition is -6.43%.

As for `Cc1ccccc1N1CCN(CCCOc2ccc3c(C)cc(=O)oc3c2)CC1`, the inhibition is -0.43%.

Take `NS(=O)(=O)c1ccc(N=Nc2c(O)[nH]c3ccc(Br)cc23)cc1`: the inhibition is -2.22%.

For `O=C(CCC1CCCN(C(=O)c2ccc(F)c(F)c2)C1)N1CCN(c2ccccn2)CC1` (stereo not given), the inhibition is -0.15%.

Consider `COc1cc(/C=N/NC(=O)Cc2ccccc2)cc(OC)c1OC`, for which the inhibition is -1.77%.

For `CCn1c(SCc2cccc(C(=O)O)c2)nnc1-c1ccc(Cl)cc1`, the inhibition is -1.15%.

On to `CC(=O)c1cccc(NC(=O)C2CCCN(S(=O)(=O)c3cccc4nonc34)C2)c1` (stereo not given), for which the inhibition was -0.2%.

Consider `CC1CCN(C2=NC(=O)/C(=C/c3ccc(O)cc3)S2)CC1`, for which the inhibition was 1.8%.
